Measurements from PubChem BioAssay (Tox21).
Records with an inconclusive call do not appear. Where a call stands in place of a potency, no number is given. Active and inactive are the calls of the source. Calls come from the whole dose curve.

What follows are compounds tested against Acetylcholinesterase (Homo sapiens) (UniProt P22303) (assay: Acetylcholinesterase (AChE) small molecule antagonists: fluorescence cell-based qHTS assay (AID 1347398; note: nearly all actives have a fitted effect of over 50% in size)). Conditions: SH-SY5Y cells; Potency: AChE activity; outcome: AChE activity; series mostly up to 115 µM.
Acetylcholinesterase (Homo sapiens), sequence (P22303 whole entry, looked up): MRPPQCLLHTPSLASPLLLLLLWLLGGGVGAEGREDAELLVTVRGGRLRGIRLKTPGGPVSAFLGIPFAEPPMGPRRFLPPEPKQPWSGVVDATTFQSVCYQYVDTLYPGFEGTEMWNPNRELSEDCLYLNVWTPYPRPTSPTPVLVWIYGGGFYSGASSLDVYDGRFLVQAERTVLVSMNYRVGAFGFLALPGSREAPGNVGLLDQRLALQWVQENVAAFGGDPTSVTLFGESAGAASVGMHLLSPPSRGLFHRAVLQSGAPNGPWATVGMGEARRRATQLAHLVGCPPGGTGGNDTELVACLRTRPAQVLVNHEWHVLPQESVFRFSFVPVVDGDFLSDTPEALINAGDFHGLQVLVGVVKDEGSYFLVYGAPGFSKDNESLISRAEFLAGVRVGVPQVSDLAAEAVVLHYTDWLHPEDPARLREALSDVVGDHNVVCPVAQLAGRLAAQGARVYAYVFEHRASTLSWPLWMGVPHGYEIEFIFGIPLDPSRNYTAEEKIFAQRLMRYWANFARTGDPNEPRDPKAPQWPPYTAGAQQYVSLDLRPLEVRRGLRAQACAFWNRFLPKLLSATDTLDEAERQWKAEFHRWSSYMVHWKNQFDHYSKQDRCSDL
Outline: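 Using neuroblastoma SH-SY5Y cells as the enzyme source, test chemicals are preincubated 30 min at 37 C; AChE-driven acetylthiocholine cleavage is then quantified by thiocholine-dependent Thiolite Green fluorescence after 40 min at room temperature.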

Row | SMILES | Potency | activity change, negative = inhibition
1 | CCC/C=C(\C=O)CC | inactive | 
2 | CC1(C)C(=O)N(Cl)C(=O)N1Br | inactive | 
3 | Oc1ccccc1Cc1ccccc1O | inactive | 
4 | CCCCCCCC(=O)OCC(COC(=O)CCCCCCC)OC(=O)CCCCCCC | inactive | 
5 | N=c1nc(N2CCCCC2)cc(N)n1O | inactive | 
6 | COc1cc(C(=O)NCCCCCC(=O)O)cc(OC)c1OC | inactive | 
7 | CCn1cc(C(=O)O)c(=O)c2cnc(N3CCNCC3)nc21 | inactive | 
8 | CCCCCCCC/C=C\CCCCCCCC(=O)OCCOC(=O)CCCCCCC/C=C\CCCCCCCC | inactive | 
9 | O=C(c1ccc(O)cc1)c1ccc(Cl)cc1 | inactive | 
10 | CC(C)(C)C1=CC(=O)C(C(C)(C)C)=CC1=O | inactive | 
11 | CN(C)c1ccc(Cc2ccc(N(C)C)cc2)cc1 | inactive | 
12 | CCC[C@H](N[C@@H](C)C(=O)N1[C@H](C(=O)O)C[C@@H]2CCCC[C@@H]21)C(=O)OCC | inactive | 
13 | O=c1c(O)c(-c2ccc(O)c(O)c2)oc2cc(O)cc(O)c12 | inactive | 
14 | COP(=O)(OC)OC(c1ccc(Cl)cc1)P(=O)(OC)OC (stereo not given) | inactive | 
15 | O=C(c1ccccc1)c1ccc(O)c(O)c1O | inactive | 
16 | O=[N+]([O-])c1ccc(CO)cc1 | inactive | 
17 | CC(C)N1C(=O)c2ccccc2C1=O | inactive | 
18 | C1COCO1 | inactive | 
19 | COCCOC[C@H](CC1(C(=O)NC2CCC(C(=O)O)CC2)CCCC1)C(=O)Oc1ccc2c(c1)CCC2 (stereo not given in full) | inactive | 
20 | CC(C)COC(=O)/C=C/c1ccccc1 | inactive | 

Row | SMILES | Potency | activity change, negative = inhibition
21 | C[C@@H]1NC(=O)[C@@H](N)CNC(=O)[C@H](C2CCNC(N)=N2)NC(=O)/C(=C/NC(N)=O)NC(=O)[C@H](CNC(=O)C[C@@H](N)CCCN)NC1=O (stereo not given in full) |  | 6.12% [at 0.439 µM] (inactive)
22 | O=C1c2ccccc2CCc2ccccc21 | inactive | 
23 | CCCOC(=O)c1ccc(C(=O)OCCC)nc1 | inactive | 
24 | O=C(O)c1[nH]n(-c2ccc(S(=O)(=O)O)cc2)c(=O)c1N=Nc1ccc(S(=O)(=O)O)cc1 | inactive | 
25 | CCC(C)(C)C1CCCCC1OC(C)=O (stereo not given) | inactive | 
26 | COc1ccc(C(=O)/C(Br)=C\C(=O)O)cc1 | inactive | 
27 | CCOc1ccc(NC(C)=O)cc1N | inactive | 
28 | ClC/C=C\CCl | inactive | 
29 | c1ccc2sc(SSN3CCOCC3)nc2c1 | inactive | 
30 | OC1(c2ccc(Cl)c(C(F)(F)F)c2)CCN(CCCC(c2ccc(F)cc2)c2ccc(F)cc2)CC1 | inactive | 
31 | O=C(c1cc(O)c(O)c(O)c1)c1ccc(O)c(O)c1O | inactive | 
32 | OCCN1CCN(CCO)CC1 | inactive | 
33 | CCCCCC(=O)O[C@]1(C(C)=O)CC[C@H]2[C@@H]3CCC4=CC(=O)CC[C@]4(C)[C@H]3CC[C@@]21C | inactive | 
34 | C=C/C(C)=C/C/C=C(\C)CCC=C(C)C | inactive | 
35 | C=CCCCCCCCC | inactive | 
36 | O=C(O)/C=C/c1cnc[nH]1 | inactive | 
37 | COc1c2ccoc2cc2oc(=O)ccc12 | inactive | 
38 | CC(O)CC(C)(C)O (stereo not given) | inactive | 
39 | c1ccc2[nH]cnc2c1 | inactive | 
40 | Cc1ccc(N)c(S(=O)(=O)O)c1 | inactive | 

The compounds below were run against Acetylcholinesterase (Homo sapiens) (UniProt P22303) (assay: Acetylcholinesterase (AChE) small molecule antagonists: enzyme-based qHTS assay with human liver microsomes (AID 1347399; note: nearly all actives have a fitted effect of over 60% in size)). Conditions: Potency: qHTS inhibition; outcome: qHTS inhibition; series mostly up to 115 µM.
Outline: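 Recombinant human AChE (50 mU/mL in the enzyme mix) and human liver microsomes (0.25 mg/mL final) were preincubated with compound and NADPH (0.25 mg/mL final) for 30 min at 37 C. Acetylthiocholine/DTNB was then added; thiocholine was read colorimetrically after 10 min at room temperature.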

Row | SMILES | Potency | activity change, negative = inhibition
41 | CCC/C=C(\C=O)CC | inactive | 
42 | CC1(C)C(=O)N(Cl)C(=O)N1Br | inactive | 
43 | Oc1ccccc1Cc1ccccc1O | inactive | 
44 | CCCCCCCC(=O)OCC(COC(=O)CCCCCCC)OC(=O)CCCCCCC | inactive | 
45 | N=c1nc(N2CCCCC2)cc(N)n1O | inactive | 
46 | COc1cc(C(=O)NCCCCCC(=O)O)cc(OC)c1OC | inactive | 
47 | CCn1cc(C(=O)O)c(=O)c2cnc(N3CCNCC3)nc21 | inactive | 
48 | CCCCCCCC/C=C\CCCCCCCC(=O)OCCOC(=O)CCCCCCC/C=C\CCCCCCCC | inactive | 
49 | O=C(c1ccc(O)cc1)c1ccc(Cl)cc1 | inactive | 
50 | CC(C)(C)C1=CC(=O)C(C(C)(C)C)=CC1=O | inactive | 
51 | CN(C)c1ccc(Cc2ccc(N(C)C)cc2)cc1 | inactive | 
52 | CCC[C@H](N[C@@H](C)C(=O)N1[C@H](C(=O)O)C[C@@H]2CCCC[C@@H]21)C(=O)OCC | inactive | 
53 | O=c1c(O)c(-c2ccc(O)c(O)c2)oc2cc(O)cc(O)c12 | inactive | 
54 | COP(=O)(OC)OC(c1ccc(Cl)cc1)P(=O)(OC)OC (stereo not given) | inactive | 
55 | O=C(c1ccccc1)c1ccc(O)c(O)c1O | inactive | 
56 | O=[N+]([O-])c1ccc(CO)cc1 | inactive | 
57 | CC(C)N1C(=O)c2ccccc2C1=O | inactive | 
58 | C1COCO1 | inactive | 
59 | COCCOC[C@H](CC1(C(=O)NC2CCC(C(=O)O)CC2)CCCC1)C(=O)Oc1ccc2c(c1)CCC2 (stereo not given in full) | inactive | 
60 | CC(C)COC(=O)/C=C/c1ccccc1 | inactive | 

Row | SMILES | Potency | activity change, negative = inhibition
61 | C[C@@H]1NC(=O)[C@@H](N)CNC(=O)[C@H](C2CCNC(N)=N2)NC(=O)/C(=C/NC(N)=O)NC(=O)[C@H](CNC(=O)C[C@@H](N)CCCN)NC1=O (stereo not given in full) |  | -1.43% [at 0.435 µM] (inactive)
62 | O=C1c2ccccc2CCc2ccccc21 | inactive | 
63 | CCCOC(=O)c1ccc(C(=O)OCCC)nc1 | inactive | 
64 | O=C(O)c1[nH]n(-c2ccc(S(=O)(=O)O)cc2)c(=O)c1N=Nc1ccc(S(=O)(=O)O)cc1 | inactive | 
65 | CCC(C)(C)C1CCCCC1OC(C)=O (stereo not given) | inactive | 
66 | COc1ccc(C(=O)/C(Br)=C\C(=O)O)cc1 | inactive | 
67 | CCOc1ccc(NC(C)=O)cc1N | inactive | 
68 | ClC/C=C\CCl | inactive | 
69 | c1ccc2sc(SSN3CCOCC3)nc2c1 | inactive | 
70 | OC1(c2ccc(Cl)c(C(F)(F)F)c2)CCN(CCCC(c2ccc(F)cc2)c2ccc(F)cc2)CC1 | inactive | 
71 | O=C(c1cc(O)c(O)c(O)c1)c1ccc(O)c(O)c1O | inactive | 
72 | OCCN1CCN(CCO)CC1 | inactive | 
73 | CCCCCC(=O)O[C@]1(C(C)=O)CC[C@H]2[C@@H]3CCC4=CC(=O)CC[C@]4(C)[C@H]3CC[C@@]21C | inactive | 
74 | C=C/C(C)=C/C/C=C(\C)CCC=C(C)C | inactive | 
75 | C=CCCCCCCCC | inactive | 
76 | O=C(O)/C=C/c1cnc[nH]1 | inactive | 
77 | COc1c2ccoc2cc2oc(=O)ccc12 | inactive | 
78 | CC(O)CC(C)(C)O (stereo not given) | inactive | 
79 | c1ccc2[nH]cnc2c1 | inactive | 
80 | Cc1ccc(N)c(S(=O)(=O)O)c1 | inactive | 
